PubChem BioAssay (NCATS)
Records with an inconclusive call do not appear. The source made the active and inactive calls. Unless noted, calls come from the whole dose curve.

Assays:
[1] = target: Lysosomal acid glucosylceramidase (Homo sapiens) (UniProt P04062); test: Glucocerebrosidase-p2 (AID 348; in the data active = potency below about 10 µM; note: potency is the fitted concentration of half-maximal effect); conditions: purified GBA, blue fluorogenic substrate, 40 min
In short: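 Compounds titrated from 0.6 nM upwards against 0.2 nM enzyme in pH 5.9 citric acid/KH2PO4, taurocholate, tween-20; blue fluorogenic substrate 80 uM, 40 min room temperature, stopped and read Ex 365/Em 440 for AC50.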

[2] = NFAT Signaling Pathway (AID 444; active = well fitted curve in either direction with a large enough effect, not every such curve was filed as active;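 note: carbachol stimulus at about its EC50 of 1 µM final; % is set by controls: 0 for no effect and ±100 for the full control effect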); conditions: Jurkat NFAT-bla M1, carbachol, beta-lactamase ratio, 5 h; at 7.69 µM (top of the series) unless noted
In short: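 Read-out: CCF4 FRET ratio (460 nm/530 nm) after 1 h RT dye loading, used for %activity and AC50 from titration series. Cells: Jurkat NFAT-β-lactamase/M1 line, treated with compound plus 1 uM carbachol for 5 h, 37 °C.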

[3] = Stat Signaling Pathway (AID 446; active = well fitted curve in either direction with a large enough effect, not every such curve was filed as active;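 note: ME-180 cervical cancer cells given 40 pM IL-6 alongside compound; SIE-controlled beta-lactamase reporter measured as 460/530 nm FRET emission ratio; % is set by controls: 0 for no effect and ±100 for the full control effect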); conditions: ME-180 SIE beta-lactamase reporter, IL-6 stimulated, 5 h; at 7.69 µM (top of the series) unless noted
In short: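 Screening format detects activators and inhibitors alike: ME-180 SIE-bla cells stimulated at 40 pM IL-6 for 5 hrs with compound, then dual-emission beta-lactamase read at 405 nm excitation.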

[4] = target: Glucocorticoid receptor (Homo sapiens) (UniProt P04150); test: GR-GFP Redistribution (AID 450;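 active = compounds whose dose series gives a full or clear partial fitted curve of increased nuclear translocation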; note: potency is the fitted concentration of half-maximal effect); conditions: U2OS GR-GFP nuclear translocation, laser cytometry, 2 h
Glucocorticoid receptor (Homo sapiens), sequence (P04150 whole entry, looked up, the tested form may be a part): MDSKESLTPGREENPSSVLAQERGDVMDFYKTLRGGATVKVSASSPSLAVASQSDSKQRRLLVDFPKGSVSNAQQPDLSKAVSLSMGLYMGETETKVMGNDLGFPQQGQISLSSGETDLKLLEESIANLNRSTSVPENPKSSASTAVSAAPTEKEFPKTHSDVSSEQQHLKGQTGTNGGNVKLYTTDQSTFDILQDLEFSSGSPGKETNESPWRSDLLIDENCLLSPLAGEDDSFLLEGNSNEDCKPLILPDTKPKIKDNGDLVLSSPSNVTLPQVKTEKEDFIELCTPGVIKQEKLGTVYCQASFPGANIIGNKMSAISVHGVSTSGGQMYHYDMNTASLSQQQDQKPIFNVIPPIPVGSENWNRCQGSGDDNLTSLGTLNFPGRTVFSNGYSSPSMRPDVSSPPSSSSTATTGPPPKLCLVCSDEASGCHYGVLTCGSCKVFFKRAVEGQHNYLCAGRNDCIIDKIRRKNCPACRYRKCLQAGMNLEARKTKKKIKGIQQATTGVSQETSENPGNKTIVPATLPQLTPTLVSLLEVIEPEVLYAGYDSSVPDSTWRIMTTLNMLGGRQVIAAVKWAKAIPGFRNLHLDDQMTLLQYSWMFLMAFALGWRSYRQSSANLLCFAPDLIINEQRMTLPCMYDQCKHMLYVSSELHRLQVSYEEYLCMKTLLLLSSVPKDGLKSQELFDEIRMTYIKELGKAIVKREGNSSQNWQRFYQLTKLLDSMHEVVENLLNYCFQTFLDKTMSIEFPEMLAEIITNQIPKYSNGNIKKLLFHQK

[5] = target: Glucocorticoid receptor (Homo sapiens) (UniProt P04150); test: GR-EFC Redistribution (AID 451); conditions: CHO-K1 GR-EFC translocation, beta-gal luminescence, 2 h; note: potency is the fitted concentration of half-maximal effect
In short: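 Translocation of GR-ED fusion to nuclear EA restores b-gal, read by luminescence after 1 h room-temperature detection. Engineered CHO-K1 biosensor cells, 1,000/well, exposed 2 h at 37 C to titrations up to 46 uM final.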

[6] = target: Mitogen-activated protein kinase 10 (Mus musculus) (UniProt Q61831); test: JNK3 AlphaScreen Assay (AID 530; active = well fitted curve in either direction with a large enough effect, not every such curve was filed as active;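 note: kinase came from lysate of stimulated human HepG2 cells; signal reports phosphorylation of biotinylated GST-cJun 1-79 at Ser73 with 10 µM ATP; % is set by controls: 0 for no effect and ±100 for the full control effect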); conditions: JNK3 lysate, c-Jun phosphorylation; series mostly up to 57.1 µM
In short: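 Compound titrations were preincubated 15 minutes at room temperature with substrate, antibody and pre-activated JNK3-containing HepG2 lysate. Reactions were started with 10 uM ATP and stopped with EDTA-containing bead buffer for AlphaScreen detection.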

[7] = target: 3',5'-cyclic-AMP phosphodiesterase 4B (Homo sapiens) (UniProt Q07343); test: qHTS Assay for Inhibitors of PDE-IV (AID 607; active = well fitted activation curve with a large enough effect in the main read-out, with a control signal flat, not every such curve was filed as active; note: % of control where 0% means no effect); conditions: HEK293 ACTOne CNG channel cells, membrane potential fluorescence; series mostly up to 22.9 µM
3',5'-cyclic-AMP phosphodiesterase 4B (Homo sapiens), sequence (Q07343 whole entry, looked up): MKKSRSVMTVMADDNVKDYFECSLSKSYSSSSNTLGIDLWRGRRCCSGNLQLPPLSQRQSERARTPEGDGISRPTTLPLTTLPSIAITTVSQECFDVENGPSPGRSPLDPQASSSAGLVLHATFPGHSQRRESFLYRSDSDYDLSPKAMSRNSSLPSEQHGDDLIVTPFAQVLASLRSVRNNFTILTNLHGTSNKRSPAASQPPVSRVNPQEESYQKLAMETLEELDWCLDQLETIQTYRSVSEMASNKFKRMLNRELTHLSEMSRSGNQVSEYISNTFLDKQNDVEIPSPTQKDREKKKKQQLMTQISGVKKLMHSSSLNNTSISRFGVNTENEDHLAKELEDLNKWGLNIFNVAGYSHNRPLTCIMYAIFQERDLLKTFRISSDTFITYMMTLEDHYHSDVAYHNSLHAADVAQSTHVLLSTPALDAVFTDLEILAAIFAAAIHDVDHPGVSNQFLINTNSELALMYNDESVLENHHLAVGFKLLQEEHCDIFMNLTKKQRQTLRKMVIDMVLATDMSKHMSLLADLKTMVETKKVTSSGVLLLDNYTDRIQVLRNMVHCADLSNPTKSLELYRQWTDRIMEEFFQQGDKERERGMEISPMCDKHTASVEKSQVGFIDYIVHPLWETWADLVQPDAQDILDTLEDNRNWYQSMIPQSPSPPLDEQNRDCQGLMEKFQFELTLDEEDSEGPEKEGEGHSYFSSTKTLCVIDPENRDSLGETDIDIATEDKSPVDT
In short: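 The readout is membrane depolarisation from a cAMP-sensing CNG channel, detected with a potential dye at ex 535/em 590. Cells were HEK293-derived (endogenous PDE-IV) at 1000 cells/well, titrated up to 22.9 uM final.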

[8] = qHTS Assay for Lipid Storage Modulators (AID 1519); conditions: Drosophila S3 cells, BODIPY lipid droplet/cell ratio, laser cytometry, cells loaded with oleic acid; for activity change, negative = inhibition: at 57.5 µM (top of the series)
In short: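 Cells seeded at 5,000 per well were treated with compounds over a concentration series and loaded with oleic acid (400 uM, as added). Lipid droplet fluorescence (488 nm excitation, 500-530 nm channel) was read by laser-scanning cytometry and normalized to 20 uM Triacsin C.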

[9] = Primary qHTS for small molecule stabilizers of the endoplasmic reticulum resident proteome: Secreted ER Calcium Modulated Protein (SERCaMP) assay (AID 1508630; active = well fitted curve in the direction sought with a large enough effect; an effect the other way counts as inactive or inconclusive; note: % is set by controls: 0 for no effect and ±100 for the full control effect); conditions: SH-SY5Y GLuc-SERCaMP (Gaussia luciferase released on ER calcium loss) secretion, thapsigargin, luminescence; series mostly up to 38.4 µM
In short: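 GLuc-SERCaMP-expressing SH-SY5Y cells, pretreated 16 h with compound, are challenged with thapsigargin to empty ER calcium stores; after 4 h, coelenterazine is added directly to the medium and luminescence is imaged.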

[10] = target: Cytochrome P450 1A2 (Homo sapiens) (UniProt P05177); test: p450-cyp1a2 (AID 410); conditions: recombinant CYP1A2, luciferin-ME demethylation, luminescence; series mostly up to 57 µM; note: potency is the fitted concentration of half-maximal effect;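 for activity change, negative = inhibition: -100% = full effect of reference inhibitor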
Cytochrome P450 1A2 (Homo sapiens), sequence (P05177 whole entry, looked up): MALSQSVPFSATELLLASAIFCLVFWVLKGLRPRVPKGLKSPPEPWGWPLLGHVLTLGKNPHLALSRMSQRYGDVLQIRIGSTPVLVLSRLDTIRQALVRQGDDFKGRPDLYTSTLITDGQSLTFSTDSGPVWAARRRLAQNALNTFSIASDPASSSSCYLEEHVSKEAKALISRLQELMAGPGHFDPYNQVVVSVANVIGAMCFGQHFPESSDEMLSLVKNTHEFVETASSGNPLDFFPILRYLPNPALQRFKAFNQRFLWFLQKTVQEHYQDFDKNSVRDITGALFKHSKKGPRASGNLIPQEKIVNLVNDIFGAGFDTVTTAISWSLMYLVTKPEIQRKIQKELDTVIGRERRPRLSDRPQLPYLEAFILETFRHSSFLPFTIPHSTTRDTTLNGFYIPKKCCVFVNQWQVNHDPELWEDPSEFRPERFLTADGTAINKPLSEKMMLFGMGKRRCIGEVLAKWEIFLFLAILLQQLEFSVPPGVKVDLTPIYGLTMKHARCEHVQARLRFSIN
In short: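 Luminescent readout of luciferin formed from Luciferin-ME by human CYP1A2; data normalized against complete inhibition by 57 uM furafylline. Enzyme 20nM, substrate 100uM at Km, 100mM KPO4 buffer, 60 min reaction at room temperature.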

[11] = target: Cytochrome P450 3A4 (Homo sapiens) (UniProt P08684); test: qHTS Assay for Activators of Cytochrome P450 3A4 (AID 885; active = well fitted curve in the direction sought with a large enough effect; an effect the other way counts as inactive or inconclusive; note: nearly all actives have a fitted effect of over 65% in size); conditions: recombinant CYP3A4, Luciferin-PPXE luminescence, 60 min; series mostly up to 57.1 µM
Cytochrome P450 3A4 (Homo sapiens), sequence (P08684 whole entry, looked up): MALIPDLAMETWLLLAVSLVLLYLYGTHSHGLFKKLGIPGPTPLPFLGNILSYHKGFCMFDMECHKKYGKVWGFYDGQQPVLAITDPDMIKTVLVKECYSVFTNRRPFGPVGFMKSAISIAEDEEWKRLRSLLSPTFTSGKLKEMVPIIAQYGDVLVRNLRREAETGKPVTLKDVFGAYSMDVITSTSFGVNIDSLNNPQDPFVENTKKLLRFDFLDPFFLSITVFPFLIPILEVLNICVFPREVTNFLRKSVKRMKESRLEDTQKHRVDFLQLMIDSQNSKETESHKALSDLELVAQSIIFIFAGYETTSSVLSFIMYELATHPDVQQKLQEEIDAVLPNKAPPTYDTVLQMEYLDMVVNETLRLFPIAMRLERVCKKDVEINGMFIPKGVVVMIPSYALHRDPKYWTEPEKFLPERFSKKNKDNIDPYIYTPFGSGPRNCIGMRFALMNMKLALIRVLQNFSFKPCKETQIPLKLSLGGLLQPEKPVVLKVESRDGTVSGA
In short: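 Steps: enzyme/substrate mix dispensed; compound added, 10 min RT; NADPH regeneration solution added, 60 min RT; luciferin detection buffer stops reaction; 20 min later luminescence measured.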

[12] = target: Cytochrome P450 2C19 (Homo sapiens) (UniProt P33261); test: qHTS Assay for Inhibitors and Substrates of Cytochrome P450 2C19 (AID 899; active = well fitted curve in the direction sought with a large enough effect; an effect the other way counts as inactive or inconclusive; note: potency is the fitted concentration of half-maximal effect; nearly all actives have a fitted effect of over 60% in size); conditions: recombinant CYP2C19, luciferin-H EGE luminescence; series mostly up to 57.1 µM
Cytochrome P450 2C19 (Homo sapiens), sequence (P33261 whole entry, looked up): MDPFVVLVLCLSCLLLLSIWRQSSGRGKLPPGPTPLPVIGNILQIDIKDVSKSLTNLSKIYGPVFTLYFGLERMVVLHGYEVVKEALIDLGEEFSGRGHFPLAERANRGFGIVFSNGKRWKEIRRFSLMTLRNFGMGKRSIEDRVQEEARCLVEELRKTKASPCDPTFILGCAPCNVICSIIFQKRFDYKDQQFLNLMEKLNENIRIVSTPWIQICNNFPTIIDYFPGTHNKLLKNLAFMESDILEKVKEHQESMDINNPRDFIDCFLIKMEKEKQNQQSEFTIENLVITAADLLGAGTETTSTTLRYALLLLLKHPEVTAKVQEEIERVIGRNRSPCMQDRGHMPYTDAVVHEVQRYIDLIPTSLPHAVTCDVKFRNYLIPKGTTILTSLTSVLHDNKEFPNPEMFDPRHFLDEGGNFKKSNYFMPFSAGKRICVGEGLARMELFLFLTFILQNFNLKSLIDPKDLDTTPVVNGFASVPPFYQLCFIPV
In short: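 Reactions contain 5nM enzyme, 10uM Luciferin-H EGE (KM) and 50mM KPO4; compound preincubates 10 min at 37C, NADPH regeneration starts turnover for 60 min. Luminescence after detection reagent gives activity.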

[13] = Confirmation and Secondary Assay for Modulators of Hemoglobin Beta Chain Splicing at IVS2 654 locus (AID 910; active = well fitted curve in the direction sought with a large enough effect; an effect the other way counts as inactive or inconclusive;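 note: HeLa cells stably carrying EGFP split by mutant beta-globin IVS2-654 intron; per-well total GFP intensity by laser scanning cytometry after 2-day treatment; % of control where 0% means no effect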); conditions: HeLa EGFP-654 splicing reporter, GFP fluorescence, 48 h; series mostly up to 38.3 µM
In short: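 Readout: per-well total peak green fluorescence (488 nm ex, 500–520 nm em) from objects 5–250 µm, reflecting correct splicing of an EGFP-654 reporter. Compounds were applied for 2 days at 37 °C to overnight-plated HeLa EGFP-654 cells; controls were DMSO and 500 nM IVS2-654 PNA.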

[14] = Confirmation and Secondary Assay for Modulators of Hemoglobin Beta Chain Splicing at IVS2 705 locus (AID 930; active = well fitted curve in the direction sought with a large enough effect; an effect the other way counts as inactive or inconclusive;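 note: HeLa cells stably expressing the EGFP-705 splicing reporter; GFP fluorescence per well restored by corrected splicing of the IVS2-705 intron in EGFP; % of control where 0% means no effect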); conditions: HeLa EGFP-705 splicing reporter, GFP fluorescence, 48 h; series mostly up to 38.3 µM
In short: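 Assay measures total GFP intensity per well in HeLa EGFP-705 cells after 2 days with compound; mis-splicing normally truncates EGFP, so fluorescence indicates corrected splicing.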

[15] = target: Ubiquitin carboxyl-terminal hydrolase 1 (Homo sapiens) (UniProt O94782); test: Inhibitors of USP1/UAF1: Pilot qHTS (AID 504865; active = well fitted curve in the direction sought with a large enough effect; an effect the other way counts as inactive or inconclusive;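 note: rhodamine fluorescence freed from ubiquitin-rhodamine substrate followed over time; top concentration of the series differs between compounds; % is set by controls: 0 for no effect and ±100 for the full control effect; nearly all actives have a fitted effect of over 35% in size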); conditions: purified USP1/UAF1, Ub-rhodamine cleavage fluorescence; series mostly up to 54.9 µM
Ubiquitin carboxyl-terminal hydrolase 1 (Homo sapiens), sequence (O94782 whole entry, looked up): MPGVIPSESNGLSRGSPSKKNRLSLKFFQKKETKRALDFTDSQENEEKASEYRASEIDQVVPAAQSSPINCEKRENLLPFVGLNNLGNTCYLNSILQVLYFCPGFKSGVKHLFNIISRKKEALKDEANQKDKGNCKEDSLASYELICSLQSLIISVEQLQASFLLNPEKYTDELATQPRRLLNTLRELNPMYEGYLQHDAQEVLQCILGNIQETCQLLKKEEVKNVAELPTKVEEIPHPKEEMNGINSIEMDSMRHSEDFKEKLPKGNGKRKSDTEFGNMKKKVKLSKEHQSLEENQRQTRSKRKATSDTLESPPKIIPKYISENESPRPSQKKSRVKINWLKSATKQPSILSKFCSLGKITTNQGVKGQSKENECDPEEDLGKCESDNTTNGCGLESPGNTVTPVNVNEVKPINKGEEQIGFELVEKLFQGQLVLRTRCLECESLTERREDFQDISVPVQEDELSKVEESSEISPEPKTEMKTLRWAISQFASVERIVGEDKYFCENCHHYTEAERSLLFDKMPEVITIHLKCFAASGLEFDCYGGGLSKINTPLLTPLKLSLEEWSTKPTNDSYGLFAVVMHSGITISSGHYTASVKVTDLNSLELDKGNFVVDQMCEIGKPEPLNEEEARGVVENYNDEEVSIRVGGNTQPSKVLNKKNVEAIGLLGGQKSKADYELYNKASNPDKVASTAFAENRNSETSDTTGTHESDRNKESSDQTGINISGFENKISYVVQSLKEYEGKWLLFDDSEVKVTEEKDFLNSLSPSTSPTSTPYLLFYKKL
In short: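 Enzyme-free wells gave the negative control, while test wells held 1nM USP1/UAF1 preincubated with compound for 15 min at room temperature. Ub-Rho at 150nM final started the reaction, and fluorescence at 480/540 nm was recorded kinetically.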

[16] = AP1 Signaling Pathway (AID 357; active = well fitted curve in either direction with a large enough effect, not every such curve was filed as active); conditions: ME-180 AP-1-bla reporter, EGF-induced, beta-lactamase ratio, 5 h; at 7.69 µM (top of the series) unless noted
In short: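 First, ME-180 AP-1-bla cells were cultured overnight at 37 °C in low-serum Opti-MEM. Next, titrated compounds with EC50 EGF were incubated 5 hours. Finally, CCF4 was added for 2.5 hours and the 460/530 nm ratio recorded.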

[17] = target: Cytochrome P450 3A4 (Homo sapiens) (UniProt P08684); test: qHTS Assay for Inhibitors and Substrates of Cytochrome P450 3A4 (AID 884; active = well fitted curve in the direction sought with a large enough effect; an effect the other way counts as inactive or inconclusive; note: potency is the fitted concentration of half-maximal effect; nearly all actives have a fitted effect of over 50% in size); conditions: recombinant CYP3A4, Luciferin-PPXE luminescence; series mostly up to 57.1 µM
In short: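 20 nM human CYP3A4 with 25 uM Luciferin-PPXE (at KM) in 200 mM KPO4, preincubated 10 min with compound; NADPH regeneration started a 60 min RT reaction. Luciferin detected by luminescence, normalized to 57 uM ketoconazole as full inhibition.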

[18] = qHTS Assay for Identification of Small Molecule Agonists for Hypoxia Response Element Signaling Pathway (AID 914; active = well fitted activation curve with a large enough effect in the signal ratio, with a control signal flat, not every such curve was filed as active; the % refers to the signal ratio; note: % of control where 0% means no effect); conditions: ME-180 (cervical carcinoma) HRE-bla reporter, beta-lactamase ratio, CoCl2, 17 h; activation: stronger effect = higher value
In short: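 Compounds in a titration series were added to ME-180 reporter cells alongside an EC50 level of CoCl2. After 17 hours, beta-lactamase activity was read as the 460nm/530nm emission ratio of CCF4, giving AC50 values.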

[19] = measured here: cell count channel max response
[20] = measured here: lipid channel max response

Lysosomal acid glucosylceramidase (Homo sapiens), sequence (P04062 whole entry, looked up): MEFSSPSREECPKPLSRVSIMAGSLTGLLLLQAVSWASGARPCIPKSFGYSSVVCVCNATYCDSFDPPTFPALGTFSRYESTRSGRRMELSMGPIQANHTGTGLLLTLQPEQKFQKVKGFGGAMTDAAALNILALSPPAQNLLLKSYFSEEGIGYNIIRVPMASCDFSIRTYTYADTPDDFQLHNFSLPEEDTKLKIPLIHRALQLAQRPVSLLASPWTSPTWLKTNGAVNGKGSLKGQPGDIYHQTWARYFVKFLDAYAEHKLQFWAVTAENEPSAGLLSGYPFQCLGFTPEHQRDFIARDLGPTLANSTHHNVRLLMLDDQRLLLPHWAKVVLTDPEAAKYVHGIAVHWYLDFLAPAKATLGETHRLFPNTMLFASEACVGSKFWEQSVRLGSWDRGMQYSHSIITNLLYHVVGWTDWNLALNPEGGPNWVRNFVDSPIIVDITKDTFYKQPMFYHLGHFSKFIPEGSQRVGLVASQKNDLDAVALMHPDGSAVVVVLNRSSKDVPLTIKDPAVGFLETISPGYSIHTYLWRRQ

Structure (SMILES)	Potency [1]	activity change, negative = inhibition [2]	activity, negative = inhibition [3]	Potency [4]	Potency [5]	Potency [6]	Potency [7]	activity change, negative = inhibition [8]	max response [8, 19] [%]	max response [8, 20] [%]	outcome [9]	Potency [10]	Potency [11]	Potency [12]	Potency [13]	outcome [14]	Potency [15]	activity change, negative = inhibition [16]	Potency [17]	activation [18]
COc1ccc(Oc2ncc3nc(-c4ccc(OC)cc4)c(=O)n(CCC#N)c3n2)cc1	> 11.4 µM (inactive)	7.68% (inactive)	2.86% (inactive)	> 9.22 µM (inactive)	> 46 µM (inactive)	inactive	inactive	-1.07% (inactive)	17.2	21	inactive	–	–	–	–	–	–	–	–	–
CCNc1ncc2nc(-c3ccc(OC)cc3)c(=O)n(Cc3cccc(OC)c3)c2n1	> 11.4 µM (inactive)	–	–	> 9.22 µM (inactive)	> 46 µM (inactive)	inactive	–	-12% (inactive)	-21.5	-29.7	inactive	15.8 µM (active)	inactive	–	–	–	–	–	–	–
O=C(Oc1ccccc1)N1CCC[C@@]2(CCN(c3ccncc3)C2)C1	> 11.4 µM (inactive)	–	-2.61% (inactive)	–	> 46 µM (inactive)	inactive	inactive	4.19% (inactive)	13.6	23.8	inactive	20 µM (active)	inactive	5.01 µM (active)	–	–	–	–	–	–
O=S(=O)(c1ccccc1)N1CCC[C@@]2(CCN(Cc3cc(C(F)(F)F)cc(C(F)(F)F)c3)C2)C1	> 11.4 µM (inactive)	–	–	–	> 46 µM (inactive)	inactive	–	4.5% (inactive)	17.1	25.2	inactive	inactive	–	–	–	–	–	–	–	–
COc1ccc(CNc2nc(-c3ccc(C(=O)N(C)C)cc3)nc3ccccc23)c(OC)c1	> 11.4 µM (inactive)	–	–	> 46 µM (inactive)	> 46 µM (inactive)	inactive	–	6.93% (inactive)	-11.3	8.44	inactive	15.8 µM (active)	inactive	–	inactive	inactive	inactive	–	–	–
N#Cc1cccc(NC(=O)N2CCCC3(CCN(S(=O)(=O)c4ccccc4)CC3)C2)c1	> 11.4 µM (inactive)	–	-2.4% (inactive)	–	> 46 µM (inactive)	inactive	inactive	-3.45% (inactive)	1.48	-1.95	inactive	–	–	–	–	–	–	–	–	–
CS(=O)(=O)Nc1cccc(-c2nccc(-n3ccnc3)n2)c1	–	-0.156% (inactive)	0.985% (inactive)	> 46 µM (inactive)	> 46 µM (inactive)	inactive	inactive	2.72% (inactive)	1.42	5	inactive	0.2 µM (active)	inactive	–	inactive	inactive	inactive	-9.45% (inactive)	1.58 µM (active)	-11.9% (inactive)
